# ST2 inh: blocks human ST2 binding to IL-33. AlphaLISA ST2-Fc/biotin-IL-33 interaction, 1 h. Q01638. inhibition, % for hits at 17 µM. hit rate 2.3% among 78,000; in the data active = inhibition above about 30%
# Starred values were filed as active, the others as inactive; i = inactive; ! = a repeat was not active. Only a selection was taken, and hits are over-represented in it overall.
SMILES,ST2 inh
CN1C[C@@H](NC(=O)Nc2cccc(F)c2)C[C@H]1c1nc(-c2ccc(F)cc2)no1,36.0%*
CC(=O)c1ccc(NC(=O)O[C@@H]2CO[C@H]3[C@@H]2OC[C@@H]3n2nnnc2Sc2ccccc2)cc1,i
CCCOc1cccc(C(=O)Nc2ccccc2Cl)c1,i
CCc1cnc(C)nc1N1CCCC(C(=O)c2ccc(C(F)(F)F)cc2)C1 (centres undefined),i
Cn1nc(C(=O)NCc2ccccc2)c2c1CCN(C(=O)CCC1CCCCC1)C2,i
O=C(CSc1nc2c([nH]c3ccccc32)c(=O)n1-c1ccc(Cl)cc1)Nc1nccs1,31.0%*
CCOc1cc2c(cc1OCC)C1C(C(=O)N3CCCCC3CC)c3ccccc3C(=O)N1CC2 (centres undefined),i
CC(=O)c1ccc2c(c1)c1ccccc1n2C,i
CC(NC(=O)c1ccc2c(c1)ncn2CCO)c1ccc(O)c(F)c1 (centres undefined),i
C=CCc1c(C)nc2nc(SCC(=O)Nc3ccccc3Cl)nn2c1C,i
COc1ccc(C2CC(c3ccccc3)=NN2C(=O)c2cc(OC)c(OC)c(OC)c2)cc1 (centres undefined),i
COCCNc1ccc(-c2noc([C@@H]3CCCN3)n2)cn1,i
COc1ccc(OCc2nc(C#N)c(N3CCCC3)o2)cc1,49.0%*
O=[N+]([O-])c1cc(CN2CCOCC2)c(O)c2ncccc12,i
COC(=O)CSC1=C(C#N)C(c2ccccc2OC)CC(=O)N1 (centres undefined),i
O=C(O)C[C@@H]1CCN(C(=O)c2ccco2)C[C@@H]1CCN1CCN(c2ccccc2)CC1,i
COc1cc(Br)c(/C=C2\C(=O)N(c3ccccc3)N=C2C)cc1OC,i
Cc1n[nH]c(C)c1Cc1nc(CN2CCN(C)CC2)no1,i
COc1c(Cl)cc(Cl)cc1C1Nc2ccccc2NC2=C1C(=O)CC(C)(C)C2 (centres undefined),i
Cc1cccn(CC(=O)c2ccc(-c3ccccc3)cc2)c1=N,i
Cc1cc(Nc2ccc(N(C)C)cc2)c2cc(Cl)ccc2n1,39.0%*
O=C(Nc1ccccc1C(=O)NCC1CCCO1)c1cccc(I)c1 (centres undefined),i
Cc1ccc(Nc2nc(-c3ccc(F)cc3)cs2)cc1C,i
CCC(c1ccccc1)c1nc(-c2ccncc2)no1 (centres undefined),i
Cc1ccc(CNc2ccc(C(=O)NCCC3CCCCN3C)cn2)o1 (centres undefined),i
SMILES,ST2 inh
O=C(NCCN1CCCC1)C1CC(=O)N(C2CCCCCC2)C1 (centres undefined),i
CC(NC(=O)c1cc(-c2ccco2)on1)c1ccccc1 (centres undefined),i
Cn1c(=O)n(C)c2cc(CNC(=O)Cc3c[nH]c4ccccc34)ccc21,30.0%*
CCOC1=CC(c2ccc(F)cc2)Oc2ccccc21 (centres undefined),i
Nc1nc(NCc2ccccc2)nc(-c2cccc(O)c2)n1,i
O=C(Nc1ccc(-c2nc3ccccc3s2)cc1)C(F)(F)F,i
COc1cncc(-c2ccc(F)cc2Cl)c1,i
COc1ccc(/C=C2/c3cc(C)ccc3-c3ncccc32)cc1,31.0%*
Cc1cccc(C(=O)N(c2ccc(C(C)C)cc2)C2C=CS(=O)(=O)C2)c1 (centres undefined),i
O=C(c1cnc(N2CCN(c3ccccn3)CC2)c2ccccc12)N1CCN(c2ccccn2)CC1,i
CCNC(=O)N[C@H]1CC[C@]2(C)CC[C@@H]([C@H](C)C(=O)N3CCCCC3)[C@H](O)[C@H]2[C@@H]1C,i
COc1ccc(CN2CCN(Cc3cc(OC)c(OC)cc3OC)CC2)cc1,i
COc1cc(/C=C2\C(=O)Nc3ccc(Br)cc32)cc(Br)c1O,i
N#Cc1c([N+](=O)[O-])cc([N+](=O)[O-])cc1S(=O)(=O)Cc1ccccc1,i
C=CCSc1nnc2c(n1)OC(c1ccc(O)c([N+](=O)[O-])c1)Nc1ccccc1-2 (centres undefined),i
CN1CCN(CCCOc2ccc(C(C)(C)c3ccccc3)cc2)CC1,i
CC1=C(C(=O)OC2CCCC2)C(c2cccc3ccccc23)NC(=O)N1 (centres undefined),i
COc1cc(OC)c(CN2CCN(c3ccccc3F)CC2)cc1Br,36.0%*
O=[N+]([O-])c1ccc(N2CCN(c3nc(N4CCN(CCO)CC4)nc4ccccc34)CC2)cc1,31.0%*
COc1ccc(C=C2c3cc([N+](=O)[O-])cc([N+](=O)[O-])c3-c3c2cc([N+](=O)[O-])cc3[N+](=O)[O-])cc1,51.0%*
Cc1c(C(=O)NCC2CCCO2)oc2ccc(S(=O)(=O)N3CCCCCC3)cc12 (centres undefined),i
COc1ccc([N+](=O)[O-])cc1NC(=O)c1ccoc1C,i
Cc1cc(Br)ccc1OCc1nc(-c2ccccc2)no1,i
C=CCOc1ccc(C=Nc2ccc(C(C)C)cc2)c(O)c1,41.0%*
O=c1[nH]c(/C=C/c2ccccc2)nc2sc3c(c12)CCCC3,i
COc1ccc(C2CC(=O)N(C)C3=C2C(=O)CC(C)(C)C3)cc1 (centres undefined),i

# Screens as filed in PubChem BioAssay.
